High-throughput results deposited in PubChem by National Center for Advancing Translational Sciences (NCATS).
KCNH2 3.1 block: inhibitors of human KCNH2 3.1 potassium channel isoform; AID 720553; U2OS KCNH2 3.1, thallium flux FluxOr; hits give low values; activity change, % (tested at about 1.8 µM); 340,000 tested, 0.95% active;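 active = maximum activity change below -70%; inconclusive = maximum activity change from -70% to -50%; inactive = maximum activity change above -50%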;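 note: thallium influx rate constant from kinetic fluorescence after stimulation buffer; % is set by controls: 0 for no effect and ±100 for the full control effect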
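We transduce U2OS cells with the mutant 3.1 virus, culture them overnight, load FluxOr with Red40 quencher for 45 min, then add stimulation buffer and read kinetically for 2 min to derive a normalized rate constant.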
S-ASM inh: blocks human secretory acid sphingomyelinase; AID 504937; placental ASM, HMU-PC fluorogenic substrate, 60 min; 340,000 tested, 0.006% active; Potency, µM (top dose mostly 57.5 µM), for the others: at the top dose activity change, negative = inhibition, usual class: inhibitors; note: potency is the fitted concentration of half-maximal effect
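HMU-PC0 cleavage (9 uM final) by human placental ASM, 60 min at 37 °C following 10 min compound exposure at RT; stopped at pH 10, fluorescence Ex 386/Em 447 nm.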
hERG WT inh: inhibitors of human wildtype KCNH2 potassium channel; Q12809; U2OS, BacMam KCNH2, thallium flux FluxOr; hits give low values; activity change, % at 1.84 µM; 340,000 tested, 0.37% active; AID 720551;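 active = maximum activity change below -70%; inconclusive = maximum activity change between -70% and -50%; inactive = maximum activity change above -50%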; note: % is set by controls: 0 for no effect and ±100 for the full control effect
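U2OS cells transduced with wild-type KCNH2 virus are loaded with FluxOr dye for 45 min, and thallium flux is measured in kinetic reads before and after stimulation buffer. Rate constants are normalized to DMSO controls.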
Apoferritin bind: binds horse apoferritin like a general anesthetic; P02791; apoferritin/1-aminoanthracene competitive binding, fluorescence; Potency, µM (doses to about 77.5 µM), for the others: at the top dose activity change, negative = displacement, hits mostly inhibitors; 350,000 tested, 0.074% active; note: potency is the fitted concentration of half-maximal effect; % is set by controls: 0 for no effect and ±100 for the full control effect; nearly all actives have a fitted effect of over 20% in size
Target sequence (P02791 2-175 limits assumed): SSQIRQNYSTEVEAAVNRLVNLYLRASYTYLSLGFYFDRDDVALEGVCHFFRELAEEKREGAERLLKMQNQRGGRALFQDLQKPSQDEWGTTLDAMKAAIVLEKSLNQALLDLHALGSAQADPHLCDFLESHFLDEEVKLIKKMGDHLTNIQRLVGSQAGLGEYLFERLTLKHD
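10 uM apoferritin + 50% sat. 1-AMA, PBS; cpd 10 min RT; Ex380/Em535 endpoint; normalized to free probe vs complex; 4-param Hill fit; propofol titration as pos. ctrl.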
mIDH1 inhibitor: human IDH1 R132H inhibition | 390,000 tested, 0.093% active | AID 602179 | IDH1-R132H enzyme, NADPH consumption, diaphorase/resazurin fluorescence | Potency, µM (series often up to 76.6 µM), for inactives: at the highest dose activity change, negative = inhibition, usual class: inhibitors; note: potency is the fitted concentration of half-maximal effect; % is set by controls: 0 for no effect and ±100 for the full control effect; nearly all actives have a fitted effect of over 65% in size
Target sequence (O75874 whole entry R132H, stated change not applied): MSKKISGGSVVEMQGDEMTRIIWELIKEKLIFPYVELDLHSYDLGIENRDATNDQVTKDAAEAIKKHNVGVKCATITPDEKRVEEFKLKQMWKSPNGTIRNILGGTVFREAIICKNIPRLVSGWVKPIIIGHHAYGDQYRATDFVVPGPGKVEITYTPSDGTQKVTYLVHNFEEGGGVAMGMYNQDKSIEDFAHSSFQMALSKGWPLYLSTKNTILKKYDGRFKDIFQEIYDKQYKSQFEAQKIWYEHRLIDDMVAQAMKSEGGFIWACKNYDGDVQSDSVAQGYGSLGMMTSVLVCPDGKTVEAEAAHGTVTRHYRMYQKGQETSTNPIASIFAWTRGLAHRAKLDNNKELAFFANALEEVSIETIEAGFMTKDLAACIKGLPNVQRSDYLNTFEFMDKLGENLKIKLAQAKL
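IDH1-R132H (0.5 ug/mL dispensed) in pH 7.5 Tris buffer was preincubated 30 min with compound, then given a substrate mix of 0.016 mM NADPH and 2 mM alpha-KG for 80 min at room temperature; remaining NADPH was read by diaphorase/resazurin fluorescence.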
The depositor's hits bear a star; ? = inconclusive; nt = no result shown; [ ] = dose if it differs, or a comment. Compounds with a hit are over-represented: about 1.2% of the library has one in this group of screens. Unless noted, calls come from the whole dose curve; as a rule, active = well fitted inhibition curve with a large enough effect; inconclusive = small, poorly fitted or top-dose-only effect; inactive = no such curve, though single readings can be large or run the other way.

SMILES	KCNH2 3.1 block	S-ASM inh	hERG WT inh	Apoferritin bind	mIDH1 inhibitor
O=C(CCCN1C(=O)c2ccccc2C1=O)NCCCn1ccnc1	8	5%	13	4%	0%
Cc1ccc([C@H]2N[C@]3(CCCN(Cc4cccn4C)C3=O)[C@H]3C(=O)N(Cc4ccccc4)C(=O)[C@@H]23)cc1	-31	nt	-71*	nt	12%
CCC(Oc1ccccc1)C(=O)Nc1ccc(O)c(-c2nc3cc(C)ccc3o2)c1 (centres undefined)	nt	nt	nt	3%	nt
COc1cc(C(=O)O[C@H]2C/C(C)=C/CC/C(C)=C/[C@@H](O)C2C(C)C)ccc1O (some centres undefined)	nt	nt	nt	-15%	nt
COc1ccc(CCNC(=O)CSc2nc(O)cc(=O)[nH]2)cc1OC	-80*	0%	-1	2%	13%
CCOc1nc2c(c(=O)n(C)c(=O)n2C)n1Cc1ccccc1Cl	6	-3%	-14	3%	0%
COc1ccc(-c2noc(CSc3nnc(Cc4ccccc4)n3-c3ccc(Cl)cc3)n2)cc1	-8	-19%	-4	45%	4%
O=C(CCN1CCCCC1)N/N=C/c1ccc(Br)cc1	-75*	1%	3	-13%	0%
CC(NCc1cccc(OCc2ccccc2)c1)C(O)c1ccccc1 (centres undefined)	-148*	4%	22	?	4%
COc1cc(NC(=O)C(Cc2ccccc2)NS(=O)(=O)c2cccs2)cc(OC)c1 (centres undefined)	nt	nt	nt	55%	-9%
c1ccc(COC[C@@H]2CO2)cc1	nt	nt	nt	-1%	nt
COC(=O)c1cc(S(=O)(=O)NCC2CCN(Cc3ccccc3F)CC2)c[nH]1	-118*	3%	11	-5%	-5%
CCCCc1nn2c(=O)cc(COC(=O)c3cccc(NC(=O)CCc4ccccc4)c3)nc2s1	nt	nt	nt	-4%	-10%
NC(=O)c1cccn1Cc1ccccc1Cl	2	2%	-301*	?	15%
Clc1ccc(Cl)c(OCCCCNCc2ccccc2)c1	-93*	6%	1	-16%	-4%
OCC1OC(n2cnc3c(Cl)ncnc32)C(O)C1O (centres undefined)	nt	nt	nt	1%	nt
Cc1cc(C)c2sc(N(CCN(C)C)C(=O)c3c(F)cccc3F)nc2c1	4	-4%	9	?	4%
Cc1ccc(NC(=O)C(c2ccccc2)N2CCN(CC(=O)NC3CC3)CC2)cc1Cl (centres undefined)	27	2%	3	nt	-2%
OC(COc1ccc(F)cc1Cl)CN1CCC(Cc2ccccc2)CC1 (centres undefined)	-93*	0%	?	-11%	22%
Cc1ccc(CNC(=O)Cc2ccc(-n3cccc3)cc2)cc1	-1	1%	-3	-3%	-3%
CSc1ccc(/C=N/NC(=O)CN2CCN(Cc3ccc(Cl)cc3)CC2)cc1	-106*	2%	-41	4%	2%
C=CCc1ccc(OCC(O)CN2CCC(Cc3ccccc3)CC2)c(OC)c1 (centres undefined)	-86*	0%	-31	-19%	4%
Cc1ccc(-c2ccc(CCC(=O)O)n2-c2ccc(C(C)C)cc2)cc1	nt	nt	nt	-10%	?
Cc1ccc(C(=O)NC(=S)N2CC(C)OC(C)C2)cc1[N+](=O)[O-] (centres undefined)	-91*	-2%	2	-13%	2%
CCOc1cc(C(=O)Nc2ccc(-c3nc4cc(Cl)ccc4o3)cc2)cc(OCC)c1OCC	nt	nt	nt	4%	nt
SMILES	KCNH2 3.1 block	S-ASM inh	hERG WT inh	Apoferritin bind	mIDH1 inhibitor
Cc1cc(-c2ccc(C)c(S(=O)(=O)NCc3cccs3)c2)on1	nt	nt	nt	0%	4%
O=C(Nc1nc(-c2ccccc2)cs1)c1ccc2c(c1)S(=O)(=O)c1ccccc1C2=O	-31	-10%	2	-1%	4%
COc1ccc(-c2cnnc(N/N=C/c3ccc(-c4ccc([N+](=O)[O-])cc4)o3)n2)cc1	-149*	-3%	-11	-4%	-5%
CCC1C(=O)CC(c2ccco2)NC1c1ccco1 (centres undefined)	-6	2%	-10	0%	3%
O=[N+]([O-])c1ccccc1S(=O)(=O)NCCC1=CCCCC1	-2	3%	0	10µM*	-3%
CCOc1ccc(/C=C2\SC(=S)N(N3C(=O)C4CC4C3=O)C2=O)cc1 (centres undefined)	-99*	-2%	-6	-12%	6%
O=C(N/N=C\c1ccc(Cl)cc1)C1=NOC2COC3(CCN(c4ccc([N+](=O)[O-])cc4)CC3)OCC12 (centres undefined)	-103*	-12%	-38	-5%	-8%
CC1CN(CC(O)COC(c2ccc(Cl)cc2)c2ccc(Cl)cc2)CC(C)O1 (centres undefined)	-76*	2%	?	-6%	3%
Cc1cc(NS(=O)(=O)c2cn(C)c(C)n2)ccc1Br	nt	nt	nt	10%	-6%
COc1ccc(OCC(O)CN2CCN(c3ccc(Cl)cc3)CC2)cc1 (centres undefined)	-84*	-3%	26	-1%	1%
COc1ccc(C(=O)CCN2CCN(c3ccccc3OC)CC2)cc1	3	4%	-4	-2%	4%
CC(C)C[C@H](NC(=O)[C@H](Cc1ccccc1)NC(=O)[C@H](Cc1ccccc1)NC(=O)[C@@H](N)CO)C(=O)N[C@@H](CCCN=C(N)N)C(=O)N[C@@H](CC(N)=O)C(=O)O	nt	nt	nt	-9%	nt
COC(=O)c1ccc(C2c3[nH]c4ccccc4c3C[C@H]3C(=O)N(C4CCN(Cc5ccccc5)CC4)CC(=O)N23)cc1 (some centres undefined)	-80*	-9%	-42	-15%	0%
Cc1ccccc1CNC(=O)C(=O)NCCC1CCCCN1S(=O)(=O)c1cccs1 (centres undefined)	-166*	nt	-144*	nt	1%
O=c1cc(-c2ccccc2)[nH]c2ccc(F)cc12	-98*	1%	-12	-16%[163 µM]	2%
Cc1ccc(C(=O)Nc2ccccc2C(=O)O)cc1S(=O)(=O)Nc1ccccc1	-3	22%	-7	-11%	-3%
COc1ccc(-c2sc3ccc(OC)cc3c2-c2ccc(OC)c(F)c2)cc1	-4	-1%	-16	nt	-5%
OCCC1CN(Cc2ccc(-n3cccn3)cc2)CCN1Cc1ccccc1 (centres undefined)	1	1%	12	-6%	-7%
Nc1cc(N)nc(SCC(=O)N2CCN(S(=O)(=O)c3ccccc3)CC2)n1	-11	-1%	-90*	-4%	5%
CN1CCN(c2ccc(NC(=O)c3sc4ccccc4c3Cl)cc2)CC1	-74*	-4%	-38	-22%	2%
CCN(CC)C(=O)Cn1c(=O)n(Cc2ccc(C(=O)NCc3ccccc3Cl)cc2)c(=O)c2ccccc21	nt	nt	nt	-2%	-6%
COc1ccc(CCNC(=O)CSc2nnc(C(C)N(C)C)n2Cc2ccccc2)cc1OC (centres undefined)	-71*	7%	-30	-2%	7%
CN(C/C=C/c1ccccc1)Cc1cccc2ccccc12	-95*	-2%	15	nt	4%
Cc1ccc2cc(C(c3nnnn3C3CCCC3)N(Cc3ccco3)Cc3cccs3)c(=O)[nH]c2c1 (centres undefined)	-23	0%	-12	-1%	2%
CCOc1ccc(OCC(=O)Nc2c(C(=O)Nc3ccc(C)cc3)oc3ccccc23)cc1	nt	nt	nt	2%	-3%
CCCn1c2ccccc2c2cnn(CC(=O)NC3CCCCC3)c(=O)c21	8	1%	-226*	-7%	1%
